The whole screen tested about 31,000 sequences, of which about 1,400 (4.5%) were called active.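 Rule for the calls: active = median seed-adjusted z-score above 1 or below -1; inactive = the rest.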 The sample as a whole holds a higher share of actives than the screen did.
Assay: Novel Modifiers of Survival Motor Neuron (SMN) Protein: Gene Identification via Genome-wide siRNA Screen;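 note: luminescence tracks full-length SMN protein made from the SMN2 reporter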
Settings: HEK293T SMN2-luciferase reporter, siRNA knockdown, 72 h; actives lie on both sides
Procedure, shortened: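 Each of three siRNAs per gene is reverse-transfected (1 pmol) into reporter HEK293T cells whose luciferase output tracks SMN protein level. After 72 h culture, ONE-Glo luminescence is control-normalized, log10-transformed and MAD-standardized; Common Seed Analysis deprioritizes seed-driven hits.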
In the case of CCGGCUUCCUCAUUACCUUTT against SLC2A14, the median seed-adjusted z-score is reported as -1.09 (active).
In the case of CCACGUACCCUUCAUCAAATT against KIF11, the median seed-adjusted z-score is reported as -0.381 (inactive).
With UGUUAAGCUUCAUCAGUAUTT against MRGPRX1 the median seed-adjusted z-score was -0.188 (inactive).
In the case of GGACCGCUACUCUGAGUAUTT against KCNH6, the median seed-adjusted z-score is reported as 0.424 (inactive).
With UGACCUACGAGGAAAUUCATT against PFKFB4 the median seed-adjusted z-score was 0.149 (inactive).
For CUACCUCUCUUGUUUGGAATT against TRIP13, the median seed-adjusted z-score was 1 (active).
In the case of CAAUCUAUUAAGAAAUGUUTT against RPE, the median seed-adjusted z-score is reported as 0.616 (inactive).
With GCCACGAAAAUCAAUGAGATT against EDF1 the median seed-adjusted z-score was 0.0783 (inactive).
In the case of GCAGUGACCUUCAAAGUGATT against PTPRN2, the median seed-adjusted z-score is reported as -0.104 (inactive).
In the case of GAGAAGAUCUGGAACUCAUTT against CRAT, the median seed-adjusted z-score is reported as -1.42 (active).
With CUAUGAUCUCAACCAAAUATT against CD248 the median seed-adjusted z-score was -0.0191 (inactive).
In the case of CUGGAUGAGGUGUACCUUATT against XPNPEP1, the median seed-adjusted z-score is reported as -1.5 (active).
With AGGCCUAUAUUGAAGGAGATT against DGKG the median seed-adjusted z-score was 0.227 (inactive).
In the case of GGAAGUACCUGAGUGUGCATT against MTCH1, the median seed-adjusted z-score is reported as 0 (inactive).
With CGUUAUCUUCAUCACCUAUTT against ABCC10 the median seed-adjusted z-score was -1.56 (active).
With GGGCUGGAUUGGUACAGGATT against HS3ST2 the median seed-adjusted z-score was 0.133 (inactive).
For CAAGGUGUUUUACCUGAAATT against YWHAH, the median seed-adjusted z-score was -0.125 (inactive).
With AAGACUCACUUGUUCAACATT against ZNF772 the median seed-adjusted z-score was 0.817 (inactive).
With CAAAUUGCCUCGUCAAAGATT against DNTT the median seed-adjusted z-score was 0.316 (inactive).
With ACAUCAACGUGGAACGAGATT against EIF4A1 the median seed-adjusted z-score was -1.05 (active).
For CAAGGUAGCUCAGCACUGATT against PEX6, the median seed-adjusted z-score was -0.281 (inactive).
In the case of CACCGACAAUAUAAAGGAATT against SLC25A32, the median seed-adjusted z-score is reported as -0.299 (inactive).
In the case of GAAGUUUGACCAUGACUUUTT against ACCN5, the median seed-adjusted z-score is reported as 0.227 (inactive).
With GGCAUGAAGUGAAGGAUGATT against ZNF134 the median seed-adjusted z-score was -0.0978 (inactive).
With GCAACAGCUCAAAAACGAATT against UAP1 the median seed-adjusted z-score was 0.0411 (inactive).
For GCAUCACACUCACAUCCCATT against DNASE2, the median seed-adjusted z-score was -1.23 (active).
For CUCUUAUAGUUGAUCGUGATT against ATAD2B, the median seed-adjusted z-score was 0.0192 (inactive).
In the case of CAACCACUGUGAGACGAAATT against MFGE8, the median seed-adjusted z-score is reported as 0.0367 (inactive).
With AGGUGAAACUUCGAAGACATT against TRPM3 the median seed-adjusted z-score was -0.633 (inactive).
In the case of CGGUGCUGUUCGUCGUCUATT against GJD3, the median seed-adjusted z-score is reported as -0.251 (inactive).
With GGAUCCUGGUGAUAAGAGATT against QRICH1 the median seed-adjusted z-score was -1.04 (active).
With GCUCAGUAUUUAAACAUCATT against COL9A2 the median seed-adjusted z-score was 0.0208 (inactive).
With GCACGAGGCUGGUACAGUUTT against MFNG the median seed-adjusted z-score was 0.377 (inactive).
With GAACCACUAUGAUCAUUGATT against DPYSL2 the median seed-adjusted z-score was -0.569 (inactive).
In the case of GCUCUGAGGGAGUAUCGAATT against TROVE2, the median seed-adjusted z-score is reported as 0.399 (inactive).
For CACUGACUAUUAUCAUUCATT against WHSC1L1, the median seed-adjusted z-score was -0.283 (inactive).
In the case of GCCUUAAGGAUGAAGAUAATT against FOXR2, the median seed-adjusted z-score is reported as 0.593 (inactive).
In the case of CAAAUUGAGUCACUCUUAATT against MGAT2, the median seed-adjusted z-score is reported as -0.124 (inactive).
In the case of GAAAAACGGUGACCGUCAATT against MYO9B, the median seed-adjusted z-score is reported as -0.0287 (inactive).
In the case of GCUCCAAAUGGAGAGUGUATT against PRKCDBP, the median seed-adjusted z-score is reported as 0.244 (inactive).
With GCAUCAGCAUGUCGGUGGATT against ARID3A the median seed-adjusted z-score was -1.11 (active).
With CUAUCGACAUCAAGAGUUUTT against PSPC1 the median seed-adjusted z-score was 0.0612 (inactive).
With GAGUAUUCUGAGUACAUGATT against ZFP42 the median seed-adjusted z-score was -0.537 (inactive).
For CCAUCGAUGAUGACUGUAATT against ETFB, the median seed-adjusted z-score was 0.0669 (inactive).
With GCUUCACCAGGGACGUGAATT against CD1D the median seed-adjusted z-score was -0.579 (inactive).
In the case of CUACGAUUCUGGUGGAAUATT against TRRAP, the median seed-adjusted z-score is reported as -1.25 (active).
For AAUGCAUUGUGAACCCAUUTT against GNGT2, the median seed-adjusted z-score was -0.289 (inactive).
For GCGGUACUUUGAGCAGUUATT against P4HA2, the median seed-adjusted z-score was 0 (inactive).
For GGAUUACAGGAGACCCAUATT against FUBP1, the median seed-adjusted z-score was -1.52 (active).
In the case of GGUUCUAGCUGUCAACAUUTT against AP1G2, the median seed-adjusted z-score is reported as 0.0657 (inactive).
For CGUGUCCUGUCUGAACCAATT against ESCO2, the median seed-adjusted z-score was 0 (inactive).
In the case of CGACAAGAUCAAAUACCCATT against LZTR1, the median seed-adjusted z-score is reported as 0.293 (inactive).
For CGGUGCUCCCUGUCAUAAATT against CCR2, the median seed-adjusted z-score was -0.00107 (inactive).
With GCAAUUUCUUGUUUCGUUATT against SLC9A6 the median seed-adjusted z-score was -0.0831 (inactive).
With GAAGGGUUAUCGUCGGGAATT against SLC6A6 the median seed-adjusted z-score was 0.0448 (inactive).
For CAAGCAUGGUCUUUCUACUTT against TUBB2A, the median seed-adjusted z-score was 1.03 (active).
In the case of ACUGGGCUCUCUUUACCUATT against DBNL, the median seed-adjusted z-score is reported as 0.398 (inactive).
In the case of GGGAUUCCAUUGACCAGAATT against PLCG2, the median seed-adjusted z-score is reported as 0 (inactive).
With CGAGUACUGUCUCAAGGUATT against TTC9B the median seed-adjusted z-score was -0.272 (inactive).
In the case of CAACAACCCUUAUCGUAAATT against POLQ, the median seed-adjusted z-score is reported as 0.203 (inactive).
With GGAGGAUCUUGUACCCAGATT against PNKP the median seed-adjusted z-score was -0.0563 (inactive).
For GAAACAUCUGGUGCUAUUATT against KREMEN2, the median seed-adjusted z-score was -0.0883 (inactive).
With GCUCAGCCCUUACUGUACATT against ZNF569 the median seed-adjusted z-score was 0.425 (inactive).
With GGGACAAGCUUGACAAGGUTT against TRIM62 the median seed-adjusted z-score was -0.000231 (inactive).
In the case of AGAUCGUGGUGCAUCCAUATT against ELA1, the median seed-adjusted z-score is reported as 0.687 (inactive).
In the case of GCAAGAGUCGUUCACCAGATT against MGMT, the median seed-adjusted z-score is reported as -0.0549 (inactive).
For CUAGUGAUCUUUUAGAGUUTT against CSGALNACT2, the median seed-adjusted z-score was 0.236 (inactive).
For CCGUGUACGUGGAUGAUGATT against LPHN1, the median seed-adjusted z-score was -1.03 (active).
For GCUGUGAUCUCAUGGAUCATT against KLHL3, the median seed-adjusted z-score was -0.237 (inactive).

— PubChem BioAssay AID1347426 (Functional Genomics Laboratory (NCATS/FGL), 2020)
